According to PubChem BioAssay AID2284156 (EPA ToxCast):
Calls of active or inactive are those of the source. How the source made its calls: active means hit-call score of the fitted dose curve at least 0.9, where 1 is the maximum; inactive means score below 0.9.

biological target: Muscarinic acetylcholine receptor M5 (Homo sapiens) (UniProt P08912); assay: ERF_FR_GPCR_hCHRM5: Eurofins (ERF) G Protein-Coupled Receptor (GPCR) Radioligand Binding LeadHunter Assay for human Muscarinic Acetylcholine Receptor M5 Antagonism, conducted at France lab site
Sequence (P08912 whole entry, looked up): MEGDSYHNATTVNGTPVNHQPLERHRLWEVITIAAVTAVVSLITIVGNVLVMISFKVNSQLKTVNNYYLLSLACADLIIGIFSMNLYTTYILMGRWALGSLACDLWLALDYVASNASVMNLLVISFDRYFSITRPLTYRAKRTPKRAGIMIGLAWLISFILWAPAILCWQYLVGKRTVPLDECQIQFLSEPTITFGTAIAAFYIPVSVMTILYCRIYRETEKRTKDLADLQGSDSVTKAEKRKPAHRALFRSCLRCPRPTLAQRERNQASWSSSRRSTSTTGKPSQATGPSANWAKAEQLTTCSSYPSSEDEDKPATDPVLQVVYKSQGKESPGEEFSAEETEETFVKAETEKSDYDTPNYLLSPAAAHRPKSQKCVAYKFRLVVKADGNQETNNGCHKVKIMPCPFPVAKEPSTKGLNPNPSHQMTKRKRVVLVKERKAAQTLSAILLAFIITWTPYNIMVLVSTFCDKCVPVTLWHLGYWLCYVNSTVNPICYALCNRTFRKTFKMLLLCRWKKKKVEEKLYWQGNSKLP
Procedure: ERF_FR_GPCR_hCHRM5 is a biochemical, single-readout assay that uses extracted gene-proteins in a cell-free assay. Measurements were taken 1 hour after chemical dosing in a 96-well plate. See M5 Human Acetylcholine (Muscarinic) GPCR Binding (Antagonist Radioligand) Assay, Cerep.ERF_FR_GPCR_hCHRM5 is an assay component calculated from the ERF_FR_GPCR_hCHRM5 assay. It is designed to measure radioligand binding using a type of binding reporter as detected by scintillation counting with radiometry technology.Data from the assay component ERF_FR_GPCR_hCHRM5 was analyzed at the assay endpoint, ERF_FR_GPCR_hCHRM5, in the positive analysis fitting direction relative to DMSO as the negative control and baseline of activity. Using a type of binding reporter, loss-of-signal activity can be used to understand changes in binding as they relate to gene CHRM5. To generalize the intended target to other relatable targets, this assay endpoint is annotated to the gpcr intended target family, where the subfamily is acetylcholine (Muscarinic).
Human cells are incubated for 60 minutes at room temprature with [3H]4-DAMP ligand (0.3 nM) and 4-Damp methiodide as control inhibitor.Test Sample Requirements: Minimum for 1) Screen: 60 ul of 10 mM stock -OR- 1 mg (pre-weighed) for 10 uM final testing. 2) Dose Response: 90 ul of 10 mM stock -OR- 1 mg (pre-weighed) for a top concentration at 10 uM.

**Q.** `O=C(/C=C/c1ccc(O)cc1)CC(=O)/C=C/c1ccc(O)cc1` was tested. Which outcome did it give?
**A.** inactive
